Measurements taken from PubChem BioAssay (EPA / NIEHS).
The source made the active and inactive calls. How the source made its calls: active means hit-call score of the fitted dose curve at least 0.9, where 1 is the maximum; inactive means score below 0.9.

Columns and labels:
Conditions in all cases: mRNA level, 48 h; actives raise or lower the signal
[1] = read-out: Insulin-like growth factor-binding protein 1 (IGFBP1), IGFBP1 (gene 3484); test: LTEA_HepaRG_IGFBP1: Life Technologies and Expression Analysis (LTEA) Assay for Insulin-like growth factor-binding protein 1 (IGFBP1) using HepaRG (AID 2283508)
Summary of the method: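 Thawed HepaRG cells are plated for 48 h, switched to serum-free induction medium, then dosed in duplicate for another 48 h (100 uM top, half-log steps). Lysates in RLT go to qRT-PCR, and gain or loss of signal is fitted relative to vehicle.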

[2] = read-out: Interleukin 6 (IL6), IL6 (gene 3569); test: LTEA_HepaRG_IL6: Life Technologies and Expression Analysis (LTEA) Assay for Interleukin 6 (IL6) using HepaRG (AID 2283509)
Summary of the method: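 HepaRG cells exposed in duplicate for 48 h to eight half-log concentrations, top 100 uM, in 0.5% DMSO serum-free induction medium. mRNA measured by qRT-PCR, normalized to ACTB, GAPDH and POLR2A. Bidirectional fit versus DMSO.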

[3] = read-out: Interleukin 6 Receptor (IL6R), IL6R (gene 3570); test: LTEA_HepaRG_IL6R: Life Technologies and Expression Analysis (LTEA) Assay for Interleukin 6 Receptor (IL6R) using HepaRG (AID 2283510);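 on AC50: TaqMan qRT-PCR signal normalized to ACTB GAPDH and POLR2A housekeeping genes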
Summary of the method: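 Differentiated human HepaRG cells, plated 48 h then switched to serum-free induction medium, were dosed in duplicate for 48 h at eight half-log concentrations up to 100 uM in 0.5% DMSO. IL6R mRNA quantified by qRT-PCR, normalized to ACTB/GAPDH/POLR2A; bidirectional fit versus DMSO.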

[4] = read-out: Potassium channel subfamily K member 1 (KCNK1), KCNK1 (gene 3775); test: LTEA_HepaRG_KCNK1: Life Technologies and Expression Analysis (LTEA) Assay for Potassium channel subfamily K member 1 (KCNK1) using HepaRG (AID 2283511)
Summary of the method: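 Differentiated HepaRG cells, 48 h exposure in serum-free induction medium with 0.5% DMSO; 8 concentrations, half-log from 100 uM, duplicate. KCNK1 mRNA by qRT-PCR, normalized to ACTB, GAPDH, POLR2A; bidirectional fit vs DMSO.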

[5] = read-out: Keratin 19 (KRT19), KRT19 (gene 3880); test: LTEA_HepaRG_KRT19: Life Technologies and Expression Analysis (LTEA) Assay for Keratin 19 (KRT19) using HepaRG (AID 2283512)
Summary of the method: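 KRT19 transcript levels, measured by Fluidigm qRT-PCR against three housekeeping genes, are fitted for gain or loss of signal relative to DMSO. Human HepaRG cells receive test chemicals (top 100 uM, half-log steps, 0.5% DMSO) for 48 hours.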

[6] = read-out: JUN Transcription Factor, JUN (gene 3725); test: LTEA_HepaRG_JUN: Life Technologies and Expression Analysis (LTEA) Assay for JUN Transcription Factor using HepaRG (AID 2283513)
Summary of the method: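 Differentiated HepaRG cells were exposed to chemicals for 48 h in serum-free induction medium, 8 concentrations from 100 uM in half-log steps, 0.5% DMSO vehicle, in duplicate. JUN mRNA was quantified by TaqMan qRT-PCR, normalized to ACTB, GAPDH, POLR2A.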

[7] = read-out: Lipase C (LIPC), LIPC (gene 3990); test: LTEA_HepaRG_LIPC: Life Technologies and Expression Analysis (LTEA) Assay for Lipase C (LIPC) using HepaRG (AID 2283514)
Summary of the method: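 HepaRG cells, 48 h after plating, treated in duplicate for 48 h in serum-free induction medium over 8 half-log concentrations from 100 uM, 0.5% DMSO. LIPC mRNA by TaqMan qRT-PCR normalized to ACTB/GAPDH/POLR2A; bidirectional fit versus DMSO.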

[8] = read-out: Lipoprotein lipase (LPL), LPL (gene 4023); test: LTEA_HepaRG_LPL: Life Technologies and Expression Analysis (LTEA) Assay for Lipoprotein lipase (LPL) using HepaRG (AID 2283515)
Summary of the method: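 Differentiated HepaRG cells, plated 48 h, then exposed 48 h in serum-free induction medium to 8 concentrations (top 100 uM, half-log steps) in 0.5% DMSO, duplicate. LPL mRNA measured by qRT-PCR, normalized to ACTB, GAPDH and POLR2A.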

[9] = read-out: MicroRNA 122 (MIR122), gene 406906; test: LTEA_HepaRG_MIR122: Life Technologies and Expression Analysis (LTEA) Assay for MicroRNA 122 (MIR122) using HepaRG (AID 2283516); further: the transcript read is the microRNA miR-122
Summary of the method: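 Differentiated human HepaRG cells were exposed 48 h in serum-free induction medium to eight half-log concentrations (top 100 uM, 0.5% DMSO). Transcript level was measured by TaqMan qRT-PCR, normalized to ACTB, GAPDH and POLR2A, and fitted bidirectionally versus DMSO.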

[10] = read-out: matrix metalloproteinase-10 (MMP10), MMP10 (gene 4319); test: LTEA_HepaRG_MMP10: Life Technologies and Expression Analysis (LTEA) Assay for matrix metalloproteinase-10 (MMP10) using HepaRG (AID 2283517)
Summary of the method: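 Differentiated HepaRG cells in serum-free induction medium exposed 48 h in duplicate to 8-point half-log series up to 100 uM in 0.5% DMSO. mRNA quantified by qRT-PCR, normalised to ACTB, GAPDH, POLR2A; bidirectional fit versus DMSO.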

[11] = read-out: MYC, MYC (gene 4609); test: LTEA_HepaRG_MYC: Life Technologies and Expression Analysis (LTEA) Assay for MYC using HepaRG (AID 2283518)
Summary of the method: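 HepaRG, ~100,000 cells/well, collagen I; 48 h plating; serum-free induction medium; 48 h dosing, duplicate, 100 uM top, half-log, 0.5% DMSO; total RNA → qRT-PCR MYC; gain/loss fit vs DMSO.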

[12] = read-out: matrix metalloproteinase-3 (MMP3), MMP3 (gene 4314); test: LTEA_HepaRG_MMP3: Life Technologies and Expression Analysis (LTEA) Assay for matrix metalloproteinase-3 (MMP3) using HepaRG (AID 2283519)
Summary of the method: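 HepaRG cells (~100,000/well) in serum-free induction medium were dosed in duplicate for 48 h with an 8-point half-log series from 100 uM, 0.5% DMSO. MMP3 mRNA was quantified by Fluidigm TaqMan qRT-PCR, normalized to three housekeeping genes.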

[13] = read-out: Paternally Expressed 10 (PEG10), PEG10 (gene 23089); test: LTEA_HepaRG_PEG10: Life Technologies and Expression Analysis (LTEA) Assay for Paternally Expressed 10 (PEG10) using HepaRG (AID 2283520)
Summary of the method: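 Differentiated HepaRG cells, plated 48 h then switched to serum-free induction medium, were exposed in duplicate for 48 h to eight half-log concentrations topping at 100 uM in 0.5% DMSO. PEG10 mRNA was quantified by TaqMan qRT-PCR, normalised to ACTB, GAPDH and POLR2A.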

[14] = read-out: Nuclear factor NF-kappa-B p105 subunit (Homo sapiens) (UniProt P19838); test: LTEA_HepaRG_NFKB1: Life Technologies and Expression Analysis (LTEA) Assay for Nuclear Factor Kappa B Subunit 1 (NFKB1) using HepaRG (AID 2283521);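 further: TaqMan qRT-PCR transcript normalised to ACTB GAPDH and POLR2A housekeeping genes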
Summary of the method: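 Differentiated human HepaRG cells in serum-free induction medium with 0.5% DMSO were exposed for 48 h to eight half-log concentrations, top 100 uM, in duplicate. NFKB1 mRNA measured by Fluidigm TaqMan qRT-PCR, normalised to ACTB, GAPDH and POLR2A; bidirectional fit versus DMSO.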

[15] = read-out: Phosphatase and tensin (PTEN), PTEN (gene 5728); test: LTEA_HepaRG_PTEN: Life Technologies and Expression Analysis (LTEA) Assay for Phosphatase and tensin (PTEN) using HepaRG (AID 2283523)
Summary of the method: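 HepaRG cells, 48 h after plating, exposed in duplicate for 48 h in serum-free induction medium to 8 half-log concentrations up to 100 uM (0.5% DMSO). PTEN mRNA by qRT-PCR, normalized to ACTB, GAPDH, POLR2A; bidirectional fit versus DMSO.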

[16] = read-out: solute carrier (SLC22A1), SLC22A1 (gene 6580); test: LTEA_HepaRG_SLC22A1: Life Technologies and Expression Analysis (LTEA) Assay for solute carrier (SLC22A1) using HepaRG (AID 2283524)
Summary of the method: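 Differentiated human HepaRG cells in serum-free induction medium, exposed 48 h in duplicate to 8-point half-log series from 100 µM top in 0.5% DMSO. SLC22A1 mRNA by TaqMan qRT-PCR normalized to ACTB, GAPDH, POLR2A; bidirectional fit versus DMSO.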

[17] = read-out: Pyruvate Dehydrogenase Kinase 4 (PDK4), PDK4 (gene 5166); test: LTEA_HepaRG_PDK4: Life Technologies and Expression Analysis (LTEA) Assay for Pyruvate Dehydrogenase Kinase 4 (PDK4) using HepaRG (AID 2283525)
Summary of the method: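 HepaRG cells plated 48 h, then switched to serum-free induction medium and exposed in duplicate for 48 h to 8 half-log concentrations from 100 uM in 0.5% DMSO. PDK4 mRNA measured by qRT-PCR, normalized to ACTB, GAPDH and POLR2A; bidirectional fit versus DMSO.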

[18] = read-out: NAD(P)H dehydrogenase [quinone] 1 (NQO1), NQO1 (gene 1728); test: LTEA_HepaRG_NQO1: Life Technologies and Expression Analysis (LTEA) Assay for NAD(P)H dehydrogenase [quinone] 1 (NQO1) using HepaRG (AID 2283526)
Summary of the method: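 Differentiated HepaRG cells, plated 48 h and then switched to serum-free induction medium, were exposed in duplicate for 48 h to 8-point half-log concentrations up to 100 uM in 0.5% DMSO. mRNA measured by qRT-PCR, normalized to ACTB, GAPDH, POLR2A; bidirectional fit versus DMSO.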

[19] = read-out: Nuclear factor erythroid 2-related factor 2 (Homo sapiens) (UniProt Q16236); test: LTEA_HepaRG_NFE2L2: Life Technologies and Expression Analysis (LTEA) Assay for Nuclear factor erythroid 2-related factor 2 (NFE2L2) Transcription Factor using HepaRG (AID 2283527)
Summary of the method: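 Differentiated human HepaRG cells, serum-free induction medium, exposed 48 h in duplicate to eight half-log concentrations up to 100 uM in 0.5% DMSO. NFE2L2 mRNA by Fluidigm TaqMan qRT-PCR, normalised to ACTB, GAPDH, POLR2A; bidirectional change versus DMSO.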

[20] = read-out: Protein phosphatase 2A (PPP2R4), PTPA (gene 5524); test: LTEA_HepaRG_PPP2R4: Life Technologies and Expression Analysis (LTEA) Assay for Protein phosphatase 2A (PPP2R4) using HepaRG (AID 2283522)
Summary of the method: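 Differentiated HepaRG cells in serum-free induction medium were exposed in duplicate for 48 h to eight concentrations, top 100 uM with half-log dilutions, in 0.5% DMSO. PPP2R4 mRNA was quantified by TaqMan qRT-PCR, normalized to ACTB, GAPDH and POLR2A.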

Measured: AC50

Nuclear factor erythroid 2-related factor 2 (Homo sapiens), sequence (Q16236 whole entry, looked up): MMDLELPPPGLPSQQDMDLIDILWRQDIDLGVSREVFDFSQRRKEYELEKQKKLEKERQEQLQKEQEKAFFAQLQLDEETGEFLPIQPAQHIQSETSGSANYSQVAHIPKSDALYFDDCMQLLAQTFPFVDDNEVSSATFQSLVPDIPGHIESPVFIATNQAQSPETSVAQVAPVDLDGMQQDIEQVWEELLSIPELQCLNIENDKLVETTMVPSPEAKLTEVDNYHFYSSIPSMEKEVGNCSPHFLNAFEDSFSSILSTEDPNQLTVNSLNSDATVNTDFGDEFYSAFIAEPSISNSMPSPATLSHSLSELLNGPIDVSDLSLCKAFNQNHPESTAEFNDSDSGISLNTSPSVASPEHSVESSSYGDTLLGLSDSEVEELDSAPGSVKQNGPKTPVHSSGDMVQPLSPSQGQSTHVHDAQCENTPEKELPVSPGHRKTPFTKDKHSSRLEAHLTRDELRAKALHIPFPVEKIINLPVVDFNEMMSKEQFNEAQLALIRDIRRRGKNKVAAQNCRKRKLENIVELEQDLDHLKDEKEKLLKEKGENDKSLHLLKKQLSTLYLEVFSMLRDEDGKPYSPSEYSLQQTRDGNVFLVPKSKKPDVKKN
Nuclear factor NF-kappa-B p105 subunit (Homo sapiens), sequence (P19838 whole entry, looked up): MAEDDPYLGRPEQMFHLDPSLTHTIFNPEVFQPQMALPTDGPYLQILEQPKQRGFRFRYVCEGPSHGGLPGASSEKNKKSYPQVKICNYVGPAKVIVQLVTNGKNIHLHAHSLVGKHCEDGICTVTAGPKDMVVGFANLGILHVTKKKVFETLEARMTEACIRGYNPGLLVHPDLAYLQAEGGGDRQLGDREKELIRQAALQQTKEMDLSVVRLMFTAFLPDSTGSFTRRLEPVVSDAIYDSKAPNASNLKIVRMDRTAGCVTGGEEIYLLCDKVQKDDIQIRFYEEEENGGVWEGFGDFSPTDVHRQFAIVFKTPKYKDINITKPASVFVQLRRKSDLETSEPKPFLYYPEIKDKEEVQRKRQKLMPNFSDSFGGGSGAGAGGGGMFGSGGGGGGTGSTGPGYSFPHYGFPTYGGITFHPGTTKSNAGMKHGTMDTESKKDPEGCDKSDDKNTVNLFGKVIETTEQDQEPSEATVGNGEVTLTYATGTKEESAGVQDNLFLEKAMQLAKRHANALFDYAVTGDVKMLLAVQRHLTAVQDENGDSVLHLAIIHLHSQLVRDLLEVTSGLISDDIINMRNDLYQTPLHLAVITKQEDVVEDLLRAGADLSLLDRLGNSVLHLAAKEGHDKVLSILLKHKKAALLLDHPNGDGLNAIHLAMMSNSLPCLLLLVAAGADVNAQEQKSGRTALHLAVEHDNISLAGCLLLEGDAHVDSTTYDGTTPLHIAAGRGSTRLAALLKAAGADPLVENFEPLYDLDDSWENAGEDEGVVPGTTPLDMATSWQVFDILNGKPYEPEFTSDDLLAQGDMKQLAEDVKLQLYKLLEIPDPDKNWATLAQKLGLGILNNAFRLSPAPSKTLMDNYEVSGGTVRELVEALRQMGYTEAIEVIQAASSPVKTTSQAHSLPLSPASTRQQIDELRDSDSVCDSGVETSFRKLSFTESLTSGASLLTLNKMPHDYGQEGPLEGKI

Nc1ccc2c(c1)C(=O)c1ccccc1C2=O
inactive: [2] | [3] | [4] | [6] | [10] | [12] | [14] | [15] | [18]
active: [1] 13.2 µM | [5] 9.08 µM | [7] 8.27 µM | [8] 2.09 µM | [9] 4.24 µM | [11] 12.3 µM | [13] 15.5 µM | [16] 7.06 µM | [17] 13.2 µM | [19] 27.8 µM

CC(C)(C)c1cc(O)c(C(C)(C)C)cc1O
active: [1] 50 µM | [2] 75.7 µM | [3] 77.6 µM | [5] 77.4 µM | [7] 79.7 µM | [9] 79.8 µM | [10] 93.6 µM | [12] 50 µM | [13] 32.5 µM | [15] 87.6 µM | [16] 76.8 µM | [18] 80.6 µM
inactive: [4] | [6] | [8] | [11] | [14] | [20] | [17] | [19]

Cc1ccc(Cl)cc1
not listed: [14] | [15]
inactive: all other assays above

Cc1cc(NC(=O)C(=O)O)cc(C)c1Oc1ccc(O)c2c1CCC2
active: [5] 0.0224 µM | [16] 9.92 µM | [17] 0.00353 µM
not listed: [14]
inactive: all other assays above

c1cc(-c2ccncc2)ccn1
active: [12] 17.6 µM
not listed: [11]
inactive: all other assays above

CCCCCCCCCCCCCO
not listed: [14]
inactive: all other assays above

COc1ccc(C)cc1N
inactive: all assays above
